In all, about 310,000 compounds went through this assay and about 14,000 (4.5%) showed an effect of 50% or more. Effects have a minus sign here. Many of the other results were omitted from the sample, so strong results are more common in it than they were.
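Further: peak tail current of the secondary pulse compared with the same well before compound.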

For the test, the target named is human ether-à-go-go-related gene (hERG) potassium channel (human, UniProt Q12809). Briefly: primary screen, population patch clamp on CHO cells stably expressing hERG; higher = less effect of the substance.
Chain of human ether-à-go-go-related gene (hERG) potassium channel (Q12809 whole entry, looked up): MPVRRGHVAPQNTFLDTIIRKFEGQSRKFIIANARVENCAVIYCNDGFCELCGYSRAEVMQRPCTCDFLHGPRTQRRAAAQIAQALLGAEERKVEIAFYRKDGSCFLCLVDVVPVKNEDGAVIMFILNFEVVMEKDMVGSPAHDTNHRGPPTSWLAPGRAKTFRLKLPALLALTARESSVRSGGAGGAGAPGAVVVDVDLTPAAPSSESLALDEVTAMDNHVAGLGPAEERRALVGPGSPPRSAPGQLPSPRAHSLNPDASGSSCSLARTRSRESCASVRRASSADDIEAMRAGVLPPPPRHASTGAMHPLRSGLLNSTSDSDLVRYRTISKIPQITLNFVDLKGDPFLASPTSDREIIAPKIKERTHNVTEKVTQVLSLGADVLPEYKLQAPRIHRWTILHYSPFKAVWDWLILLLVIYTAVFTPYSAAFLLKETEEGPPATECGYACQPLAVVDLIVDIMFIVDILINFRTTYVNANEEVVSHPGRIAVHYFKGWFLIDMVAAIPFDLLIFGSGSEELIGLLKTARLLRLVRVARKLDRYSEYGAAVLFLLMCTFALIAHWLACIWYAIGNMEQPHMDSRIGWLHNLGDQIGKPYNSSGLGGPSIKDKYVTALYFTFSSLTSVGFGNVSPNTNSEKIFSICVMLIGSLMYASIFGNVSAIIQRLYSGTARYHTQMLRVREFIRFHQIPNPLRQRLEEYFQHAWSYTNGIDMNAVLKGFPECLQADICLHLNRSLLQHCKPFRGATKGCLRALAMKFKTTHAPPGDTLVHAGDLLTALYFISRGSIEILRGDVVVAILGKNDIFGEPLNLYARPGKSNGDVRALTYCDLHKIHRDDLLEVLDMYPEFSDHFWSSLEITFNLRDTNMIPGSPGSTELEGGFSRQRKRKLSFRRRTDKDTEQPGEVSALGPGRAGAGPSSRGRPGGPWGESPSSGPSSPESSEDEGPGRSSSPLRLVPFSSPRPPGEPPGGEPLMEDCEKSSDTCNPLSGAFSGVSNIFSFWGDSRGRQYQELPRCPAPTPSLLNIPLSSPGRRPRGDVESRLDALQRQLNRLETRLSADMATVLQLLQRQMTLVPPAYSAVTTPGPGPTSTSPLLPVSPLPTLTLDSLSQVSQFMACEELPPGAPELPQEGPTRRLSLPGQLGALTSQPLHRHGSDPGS
For the compound `CC(=O)c1cc(C#N)c(Oc2ccc(F)cc2)nc1C`, the “hERG current change (%, negative = inhibition) at 10uM” value is reported as 13.7%.

On to `Cc1ccccc1C1=NC(C(F)(F)F)(C(F)(F)F)c2c(n(C)c(=O)n(C)c2=O)N1`, for which the “hERG current change (%, negative = inhibition) at 10uM” value is on record as 3.5%.

On to `CCCCn1c(N)c(N(CC)C(=O)CCNC(=O)NC23CC4CC(CC(C4)C2)C3)c(=O)[nH]c1=O`, for which the “hERG current change (%, negative = inhibition) at 10uM” value is given as 8.45%.

As for `Cc1cc(C)nc(SCc2nnc(SCC(=O)Nc3nccs3)n2Cc2ccco2)n1`, the “hERG current change (%, negative = inhibition) at 10uM” value is reported as -25%.

With `CCOC(=O)c1c(CN(CC)CC)oc2ccc(OC)cc12`, the “hERG current change (%, negative = inhibition) at 10uM” value was -61.9%.

`Clc1ccc(-c2nnc(NCCN3CCCC3)c3ccccc23)cc1`: the “hERG current change (%, negative = inhibition) at 10uM” value was -71.3%. In the case of `COc1ccc(N2CCN(Cc3nc4ccccc4n3C)CC2)cc1` it was -18.2%; in that of `CCOc1cc(Br)ccc1S(=O)(=O)N1CCC(C(N)=O)CC1`, -5.26%; in that of `CCOC(=O)CN(C(=O)COc1nc(-c2ccccc2)cc(C)c1C#N)c1ccc(F)cc1`, 1.18%. For `CN(C)S(=O)(=O)c1ccc(Cl)c(NC(=O)CSc2nc3ccccc3c(=O)n2CCCN2CCOCC2)c1` the value was -73.9%.

Consider `Cc1ccccc1N1CCN(C2CCCN(C(=O)CCC3(C)CC3)C2)CC1` (centres unmarked), for which the “hERG current change (%, negative = inhibition) at 10uM” value is -48.6%. In the case of `COC(=O)c1cccc(Oc2cccc(Cl)n2)c1` it was 14.7%; in that of `CN(C)CCN(CC1CCCN(Cc2ccccc2F)C1)C(=O)c1ccc(F)cc1` (centres unmarked), 3.46%; in that of `CC(C(=O)N1CCN(c2ccccc2F)CC1)c1ccc([N+](=O)[O-])cc1` (centres unmarked), -68.4%. For `CC(O/N=C/c1ccc(OC(F)F)cc1)C(=O)Nc1cccc(S(=O)(=O)N2CCOCC2)c1` (centres unmarked) the value was -60.5%; for `CC(=O)Nc1ccc(S(=O)(=O)NCCSCc2ccccc2Cl)cc1`, 2.92%; for `CCOC(=O)c1ccc(NC(=O)N2C3CCCC2CC(NC(C)=O)C3)cc1` (centres unmarked), -11.6%. For the compound `C/C(=N\O)C(=O)NCCN1CCCCC1`, the “hERG current change (%, negative = inhibition) at 10uM” value is listed as -10.2%.

In the case of `O=C(COc1ccc2ccccc2c1Br)Nn1cnnc1`, the “hERG current change (%, negative = inhibition) at 10uM” value turned out to be -1.78%.

As for `COC(CNC(=O)c1ccc2c(c1)nc(C)n2-c1cccc(C)c1)OC`, the “hERG current change (%, negative = inhibition) at 10uM” value was 0.933%. In the case of `Cc1ccsc1C(=O)N1CCCC(CCC(=O)NCc2ccccc2F)C1` (centres unmarked) it was -7.46%; in that of `COc1ccc(N2C(=O)NC(=O)/C(=C/c3cccc(OC(=O)c4cccs4)c3)C2=O)cc1Cl`, -2.57%; in that of `CCOc1ccc(S(=O)(=O)Nc2cccc(OC)c2)cc1`, -25%. In the case of `COc1cccc(OCC(O)CN2CC(C)CC(C)C2)c1.Cl` (centres unmarked) it was -13.5%; in that of `CCN(CC)CCOC(=O)c1ccc2c(c1)OCCO2.Cl`, -11.4%. For `Cc1cccc(C)c1NC(=O)CSc1nnc(-c2ccoc2C)n1CCc1ccccc1` the value was -46.3%; for `CCCOc1ccc(C(O)(CCN2CCCCC2)c2ccccc2OC)cc1.Cl` (centres unmarked), -29.9%.

For `CCCC/C(O)=C1\C(=O)CC(C)(C)CC1=Nc1ccc(N)cc1`, the “hERG current change (%, negative = inhibition) at 10uM” value is recorded as -11.4%. Consider `Cc1c(C#N)c(NC(=O)CCl)n(Cc2ccc(F)cc2)c1C`, for which the “hERG current change (%, negative = inhibition) at 10uM” value was 12.8%. In the case of `CCC(C)c1ccccc1NC(=O)C(C)N(C)Cc1cccc(OC)c1.O=C(O)C(=O)O` (centres unmarked) it was 11.8%. For `COc1cc(/C=N/NC(=O)c2ccncc2)ccc1OCc1cnc(Cl)s1`, the “hERG current change (%, negative = inhibition) at 10uM” value is given as 2.43%.

On to `OCC[C@@H]1C[C@H](O)[C@@H](O)[C@@]2(Cc3ccccc3CCO2)O1`, for which the “hERG current change (%, negative = inhibition) at 10uM” value turned out to be 10.6%. In the case of `Cc1cc(NCC2CCCCC2)nc2ccccc12` it was -42.7%. In the case of `O=C(O)CC/C(=N/NC(=O)c1cccs1)c1ccccc1` it was 6.16%; in that of `COc1ccc(Br)cc1CN(C)CC(O)COc1ccc(Br)cc1` (centres unmarked), -74.6%; in that of `Cn1c(OCc2ccc3c(c2)OCO3)nc2c1c(=O)n(Cc1cccc(Cl)c1)c(=O)n2C`, -0.643%.

For `Cc1cc(C)cc(C(=O)NCCn2cc(SCC(=O)N3CCOCC3)c3ccccc32)c1`, the “hERG current change (%, negative = inhibition) at 10uM” value is on record as -9.88%.

Consider `CCCCCCCN=CC1=C(O)CC(c2ccccc2)CC1=O` (centres unmarked), for which the “hERG current change (%, negative = inhibition) at 10uM” value is reported as -6.52%. For `CCCCn1nnc(NC(=O)c2ccc(-c3cccc([N+](=O)[O-])c3)o2)n1` the value was -68.5%; for `CCOc1ccccc1OCC(=O)OCC(=O)c1c(N)n(CC(C)C)c(=O)n(C)c1=O`, -67.5%. For `CNc1nccc(-c2ccc(F)cc2)c1C#N` the value was 6.25%.

For `COc1ccc2c(CC(=O)OCC(=O)Nc3ccc(C)cc3)coc2c1`, the “hERG current change (%, negative = inhibition) at 10uM” value is -1.56%. For `Cc1ccc(NC(=O)[C@H](NC(=O)[C@@H]2Cc3ccccc3CN2)c2ccccc2)c(C)c1` the value was -60.7%. In the case of `CCOC(=O)c1c(NC(=O)CSc2nnnn2-c2ccccc2OCC)sc2c1CC(C)(C)NC2(C)C` it was -71.2%; in that of `O=C(NC1CCN(C(=S)Nc2ccc(Cl)cc2)CC1)c1ccco1`, -72.8%; in that of `CCOc1ccc(-n2ccc(=O)c(C(=O)Nc3ccc(S(=O)(=O)Nc4ncccn4)cc3)n2)cc1`, 7.22%. In the case of `CC1CCC(NCCNC(=O)c2ccco2)CC1` (centres unmarked) it was 11.8%; in that of `Cc1cccc(NC(=O)Nc2cccc(Oc3c(F)c(F)c(F)c(F)c3F)c2)c1`, 8.83%.

Take `CC1=C(C(=O)Nc2ccc(C(=O)NCCCN3CCCCC3)cc2)SCCO1`: the “hERG current change (%, negative = inhibition) at 10uM” value is reported as -24.8%. For `Cc1ccc(N2C(=O)SC(Cc3ccccc3)C2=O)cc1` (centres unmarked) the value was 13.7%; for `Cc1ccc(Nc2nc3ccccc3c(=O)s2)cc1C`, 6.94%; for `CC1Sc2n(c3ccccc3[n+]2C)N=C1c1ccccc1.[Br-]` (centres unmarked), -49.6%.

Regarding `COc1ccc(CNC(=O)CN2CCN(c3ccccc3O)CC2)cc1OC`, the “hERG current change (%, negative = inhibition) at 10uM” value turned out to be 12.6%. In the case of `COc1cccc(C(C(=O)NC2CCCC2)N(C(=O)c2ccco2)c2ccc(NC(C)=O)cc2)c1OC` (centres unmarked) it was -64%; in that of `O=C(CCC(=O)N/N=C/c1ccc(Br)s1)NCc1ccccc1`, 5.19%. In the case of `COc1ccc(C2c3ccc4ccccc4c3Oc3ncn(CCCO)c(=N)c32)cc1OC` (centres unmarked) it was -62.3%.

(Values after article PMC4336329 (PLoS ONE, 2015).)
